ATG4B inhibitor: ATG4B protease inhibitors, primary screen, biochemical, fluorescence, uHTS; hit rate 0.51% among 340,000; inhibition, % at 8.33 µM; Cysteine protease ATG4B (Homo sapiens), Q9Y4P1; ATG4B cleavage of LC3-PLA2, NBD-HPC fluorescence, 1 h; in the data active = inhibition above about 40%
Cardio protect: cardioprotection against H2O2-induced cell death, primary screen, uHTS, H9c2 cells, ATPLite luminescence; hit rate 0.63% among 360,000; H9c2 cardiomyocytes, H2O2 injury protection, 2 h; protection from H2O2 cell death, % at 20 µM;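 active = compounds giving at least 50% protection of heart cells from peroxide-induced death in the single-dose screen, raw or plate-pattern-corrected value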;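 note: 0% = DMSO wells with peroxide and 100% = DMSO wells without peroxide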
PP5 inh: PP5 phosphatase inhibitors, primary screen, biochemical, fluorescence | Serine/threonine-protein phosphatase 5 (Homo sapiens), P53041 | purified PP5c, OMFP substrate fluorescence | inhibition, % at 6.7 µM | hit rate 0.18% among 320,000 | AID 1987, 2009;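 active = inhibition above the campaign's mean inhibition across all tested compounds plus 3 SD, cut at about 9.5% in these data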;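 note: 0% = DMSO only and 100% = 100 µM cantharidin control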
PP1 inh: PP1-alpha phosphatase inhibitors, primary screen, counter-screen for PP5 inhibitor project, biochemical, fluorescence, OMFP substrate, single point; Serine/threonine-protein phosphatase PP1-alpha catalytic subunit (Homo sapiens), P62136; purified PP1alpha; inhibition, % at 6.7 µM; hit rate 0.9% among 320,000; AID 2235, 2010;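 active = inhibition above the mean inhibition of all tested compounds plus 3 SD, computed separately for each screening campaign, cut at about 15% in these data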
Target sequence (P62136 whole entry, looked up): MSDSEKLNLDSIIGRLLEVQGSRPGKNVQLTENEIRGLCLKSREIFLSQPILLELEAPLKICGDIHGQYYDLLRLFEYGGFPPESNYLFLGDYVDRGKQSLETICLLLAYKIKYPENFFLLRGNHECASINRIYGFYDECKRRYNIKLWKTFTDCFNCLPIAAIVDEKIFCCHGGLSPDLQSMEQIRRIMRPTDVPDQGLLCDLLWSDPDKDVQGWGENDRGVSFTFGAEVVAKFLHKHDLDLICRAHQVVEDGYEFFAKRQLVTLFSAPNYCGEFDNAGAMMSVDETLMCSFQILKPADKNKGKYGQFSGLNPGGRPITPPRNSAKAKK
* = called active by the depositor; x = no result given. An excerpt weighted towards active compounds, which were near 1.9% of everything screened.

SMILES	ATG4B inhibitor	Cardio protect	PP5 inh	PP1 inh
C[C@@]12CCC[C@@](C)(C(=O)O)C1CC[C@@]13C[C@@H](NCc4ccccc4)[C@@](C)(CCC12)C3 (some centres undefined)	-6	-1	-2	-3
Cc1ccc(CNC(=O)COC(=O)Cc2ccc(-c3ccccc3)cc2)cc1	6	-7	-6	16*
CN1CCN(C(=O)CCc2nc3ccccc3c(=O)[nH]2)CC1	-2	34	-1	-3
C[C@@H]1ON(C)[C@H]2C[C@H]3c4[nH]c5ccc(-c6ccc7c(c6)OCO7)cc5c4CCN3C[C@@H]12	x	62*	x	x
CCCNC(=O)c1ccc2c(=O)c(O)c(-c3ccc(Cl)c([N+](=O)[O-])c3)[nH]c2c1	20	68*	0	4
O=C(NCc1ccccc1)c1cc[n+]([O-])cc1	0	5	1	0
Cc1nn(C)c(C)c1NC(=O)CSc1nc(-c2ccccc2F)nc2c1cnn2-c1ccccc1	-12	8	x	x
O=c1oc2ccccc2c(O)c1Cc1cc(Cl)c2cccnc2c1O	30	21	-2	16*
COc1c2ccoc2cc2oc(C)cc(=O)c12	-9	-8	-3	-6
CN(CC(=O)Nc1ccc(F)c(F)c1F)C(=O)c1ccc2c(c1)S(=O)(=O)N=C1CCCCCN12	-2	0	-1	1
C=CCn1c(SCC(=O)c2ccc(O)c(O)c2)nnc1-c1cccc(Cl)c1	-7	55*	1	-3
N#Cc1c(-c2ccccc2)nc(SCc2cccc(Cl)c2)[nH]c1=O	38	0	0	17*
NNC(=O)c1oc2nc(-c3ccco3)cc(-c3ccco3)c2c1N	-5	33	3	6
CC1CCCN(C(=O)c2ccc3c(=O)n(C4CCCC4)c(=S)[nH]c3c2)C1 (centres undefined)	-21	-13	0	-7
CC(=O)Nc1cc2c(cc1Br)-c1ccccc1C2	-10	-1	x	x
Cc1cc(=O)c2c(O)c(O)ccc2o1	-10	50*	0	3
O=C(N[C@@H](Cc1ccccc1)C(=O)OCc1ccccc1)c1nc[nH]c1C(=O)NC(c1ccccc1)c1ccccc1	-1	31	5	17*
CCOC(=O)c1sc2nc3c(SCC(=O)O)cc(C(=O)c4ccccc4O)cn3c(=O)c2c1C	13	-20	1	13
COc1ccc(CNC(=O)CCCn2nc([N+](=O)[O-])cc2C)cc1	-3	-3	-1	-4
Cn1c(O)c(N=Nc2nc(-c3ccccc3)cs2)c2ccccc21	-7	62*	-2	1
CCc1nc2ccccc2c(C(=O)OCc2nc3ccccc3c(=O)[nH]2)c1C	-3	56*	x	x
O=C(CCc1nc2ccccc2c(=O)[nH]1)N1CCN(S(=O)(=O)c2ccccc2Br)CC1	-13	71*	-1	-3
Cc1ccc(S(=O)(=O)N2CCN(C(=O)COC(=O)c3ccccc3OC(F)F)CC2)c(C)c1	-4	2	x	x
COC(=O)c1ccc(/C=C2/SC(=S)N(CCCC(=O)Nc3ccc(O)cc3)C2=O)cc1	2	-2	1	16*
NC(=O)N/N=C\c1cc(Br)ccc1O	-1	-10	1	1
SMILES	ATG4B inhibitor	Cardio protect	PP5 inh	PP1 inh
CC(C)OCCCNC(=O)CCC(=O)NNc1nc2ccccc2c2nc(-c3ccccc3)nn12	-6	84*	1	0
O=S(=O)(Nc1nccs1)c1ccc(Nc2nnc(-c3ccccc3)c3ccccc23)cc1	15	-8	5	17*
CCCn1c(=O)c(C(=O)Nc2cccc(C)n2)c(O)c2ccccc21	6	-1	1	2
CN(C)S(=O)(=O)n1cc(/C=C(\NC(=O)c2ccccc2)C(=O)NCCN2CCOCC2)c2ccccc21	-7	7	3	1
CC1=NN(C(N)=S)C(=O)C1N=Nc1c(C)cc(C)cc1C (centres undefined)	-6	17	1	17*
O=C(N/N=C/c1cccc([N+](=O)[O-])c1)c1cccc2cc[nH]c12	-1	-5	1	-2
Nc1ccc2nc(-c3cccs3)[nH]c2c1	0	66*	-3	-4
CCc1ccccc1NC(=O)CCC(=O)OCC(=O)c1ccc(-c2ccccc2)cc1	16	-9	-1	17*
O=C(COc1ccccc1)Nc1nnc(-c2ccc(Cl)s2)o1	3	9	1	19*
O=C(COC(=O)Cc1n[nH]c(=O)c2ccccc12)NNC(=O)c1ccccc1	1	50	1	-1
CC(C)c1nc2c(c(=O)n(C)c(=O)n2C)n1C	-3	-1	-1	-5
NC(=O)c1nsc(C(=O)N(c2ccccc2)C(C(=O)NCc2ccc(F)cc2)c2ccc(O)cc2)c1N (centres undefined)	4	50*	4	14
COc1ccc(NC(=O)c2ccc(OC)c(S(=O)(=O)N3CCCCC3C)c2)cn1 (centres undefined)	-14	-1	0	-3
CCCc1cc(=O)n(-c2nc3ccccc3s2)[nH]1	2	7	-4	9
Cn1c(=O)[nH]c(=O)c2c1nc(N1CCN(CCO)CC1)n2Cc1ccccc1	3	-1	-2	-1
COc1ccc(-c2nnc3sc(-c4ccco4)nn23)cc1OC	-18	58*	3	-1
Cc1cc(NC(=O)COC(=O)COc2ccc3c4c(c(=O)oc3c2)CCC4)no1	1	53*	-1	-7
COC(=O)c1cc(OC)c(OC)cc1NC(=O)Nc1ccc(OC)cc1	-5	6	-8	-8
CC[n+]1c(/C=C/N(C)c2ccccc2)oc2ccc(Cl)cc21	6	-14	2	-1
O=C(COc1cccc(F)c1)Nc1nc(-c2ccccn2)cs1	x	59*	x	x
COc1cc(C(Nc2ccccn2)c2ccc3ccc(C)nc3c2O)cc(OC)c1O (centres undefined)	-4	-1	3	1
O=CNn1cnc2c(oc3nc(-c4ccccc4)cc(-c4ccco4)c32)c1=O	12	-1	-2	-1
CCN(CC)S(=O)(=O)c1ccc(N2CCOCC2)c(NC(=O)c2cc(-c3ccccn3)nc3ccccc23)c1	-15	52*	x	x
Cc1ccc(CNC(=O)CN2C(=O)NC3(CC(C)CC(C)(C)C3)C2=O)cc1 (centres undefined)	4	-3	-1	-4
Cc1[nH]c2ccccc2c1/C=N/Nc1nc(Nc2ccccc2)nc(N2CCOCC2)n1	-21	60*	5	3

Assay outcomes: PubChem BioAssay, several laboratories
